Screens from PubChem.
This excerpt belongs to a sample that is enriched for hits.
Pf apPOL inh = Pf-apPOL DNA polymerase inhibition; Recombinant Pf-apPOL, molecular beacon fluorescence, 1.5 h; inhibition, % at 10 µM; 210,000 tested, 0.25% active
mHTT CaM bind = inhibitors of human mutant huntingtin-calmodulin interaction; AID 1671202; P42858; 190,000 tested, 3.6% active; AlphaScreen His-mHTT/GST-CaM binding, luminescence; inhibition, % at 15 µM
Target sequence (P42858 whole entry, looked up, change not shown): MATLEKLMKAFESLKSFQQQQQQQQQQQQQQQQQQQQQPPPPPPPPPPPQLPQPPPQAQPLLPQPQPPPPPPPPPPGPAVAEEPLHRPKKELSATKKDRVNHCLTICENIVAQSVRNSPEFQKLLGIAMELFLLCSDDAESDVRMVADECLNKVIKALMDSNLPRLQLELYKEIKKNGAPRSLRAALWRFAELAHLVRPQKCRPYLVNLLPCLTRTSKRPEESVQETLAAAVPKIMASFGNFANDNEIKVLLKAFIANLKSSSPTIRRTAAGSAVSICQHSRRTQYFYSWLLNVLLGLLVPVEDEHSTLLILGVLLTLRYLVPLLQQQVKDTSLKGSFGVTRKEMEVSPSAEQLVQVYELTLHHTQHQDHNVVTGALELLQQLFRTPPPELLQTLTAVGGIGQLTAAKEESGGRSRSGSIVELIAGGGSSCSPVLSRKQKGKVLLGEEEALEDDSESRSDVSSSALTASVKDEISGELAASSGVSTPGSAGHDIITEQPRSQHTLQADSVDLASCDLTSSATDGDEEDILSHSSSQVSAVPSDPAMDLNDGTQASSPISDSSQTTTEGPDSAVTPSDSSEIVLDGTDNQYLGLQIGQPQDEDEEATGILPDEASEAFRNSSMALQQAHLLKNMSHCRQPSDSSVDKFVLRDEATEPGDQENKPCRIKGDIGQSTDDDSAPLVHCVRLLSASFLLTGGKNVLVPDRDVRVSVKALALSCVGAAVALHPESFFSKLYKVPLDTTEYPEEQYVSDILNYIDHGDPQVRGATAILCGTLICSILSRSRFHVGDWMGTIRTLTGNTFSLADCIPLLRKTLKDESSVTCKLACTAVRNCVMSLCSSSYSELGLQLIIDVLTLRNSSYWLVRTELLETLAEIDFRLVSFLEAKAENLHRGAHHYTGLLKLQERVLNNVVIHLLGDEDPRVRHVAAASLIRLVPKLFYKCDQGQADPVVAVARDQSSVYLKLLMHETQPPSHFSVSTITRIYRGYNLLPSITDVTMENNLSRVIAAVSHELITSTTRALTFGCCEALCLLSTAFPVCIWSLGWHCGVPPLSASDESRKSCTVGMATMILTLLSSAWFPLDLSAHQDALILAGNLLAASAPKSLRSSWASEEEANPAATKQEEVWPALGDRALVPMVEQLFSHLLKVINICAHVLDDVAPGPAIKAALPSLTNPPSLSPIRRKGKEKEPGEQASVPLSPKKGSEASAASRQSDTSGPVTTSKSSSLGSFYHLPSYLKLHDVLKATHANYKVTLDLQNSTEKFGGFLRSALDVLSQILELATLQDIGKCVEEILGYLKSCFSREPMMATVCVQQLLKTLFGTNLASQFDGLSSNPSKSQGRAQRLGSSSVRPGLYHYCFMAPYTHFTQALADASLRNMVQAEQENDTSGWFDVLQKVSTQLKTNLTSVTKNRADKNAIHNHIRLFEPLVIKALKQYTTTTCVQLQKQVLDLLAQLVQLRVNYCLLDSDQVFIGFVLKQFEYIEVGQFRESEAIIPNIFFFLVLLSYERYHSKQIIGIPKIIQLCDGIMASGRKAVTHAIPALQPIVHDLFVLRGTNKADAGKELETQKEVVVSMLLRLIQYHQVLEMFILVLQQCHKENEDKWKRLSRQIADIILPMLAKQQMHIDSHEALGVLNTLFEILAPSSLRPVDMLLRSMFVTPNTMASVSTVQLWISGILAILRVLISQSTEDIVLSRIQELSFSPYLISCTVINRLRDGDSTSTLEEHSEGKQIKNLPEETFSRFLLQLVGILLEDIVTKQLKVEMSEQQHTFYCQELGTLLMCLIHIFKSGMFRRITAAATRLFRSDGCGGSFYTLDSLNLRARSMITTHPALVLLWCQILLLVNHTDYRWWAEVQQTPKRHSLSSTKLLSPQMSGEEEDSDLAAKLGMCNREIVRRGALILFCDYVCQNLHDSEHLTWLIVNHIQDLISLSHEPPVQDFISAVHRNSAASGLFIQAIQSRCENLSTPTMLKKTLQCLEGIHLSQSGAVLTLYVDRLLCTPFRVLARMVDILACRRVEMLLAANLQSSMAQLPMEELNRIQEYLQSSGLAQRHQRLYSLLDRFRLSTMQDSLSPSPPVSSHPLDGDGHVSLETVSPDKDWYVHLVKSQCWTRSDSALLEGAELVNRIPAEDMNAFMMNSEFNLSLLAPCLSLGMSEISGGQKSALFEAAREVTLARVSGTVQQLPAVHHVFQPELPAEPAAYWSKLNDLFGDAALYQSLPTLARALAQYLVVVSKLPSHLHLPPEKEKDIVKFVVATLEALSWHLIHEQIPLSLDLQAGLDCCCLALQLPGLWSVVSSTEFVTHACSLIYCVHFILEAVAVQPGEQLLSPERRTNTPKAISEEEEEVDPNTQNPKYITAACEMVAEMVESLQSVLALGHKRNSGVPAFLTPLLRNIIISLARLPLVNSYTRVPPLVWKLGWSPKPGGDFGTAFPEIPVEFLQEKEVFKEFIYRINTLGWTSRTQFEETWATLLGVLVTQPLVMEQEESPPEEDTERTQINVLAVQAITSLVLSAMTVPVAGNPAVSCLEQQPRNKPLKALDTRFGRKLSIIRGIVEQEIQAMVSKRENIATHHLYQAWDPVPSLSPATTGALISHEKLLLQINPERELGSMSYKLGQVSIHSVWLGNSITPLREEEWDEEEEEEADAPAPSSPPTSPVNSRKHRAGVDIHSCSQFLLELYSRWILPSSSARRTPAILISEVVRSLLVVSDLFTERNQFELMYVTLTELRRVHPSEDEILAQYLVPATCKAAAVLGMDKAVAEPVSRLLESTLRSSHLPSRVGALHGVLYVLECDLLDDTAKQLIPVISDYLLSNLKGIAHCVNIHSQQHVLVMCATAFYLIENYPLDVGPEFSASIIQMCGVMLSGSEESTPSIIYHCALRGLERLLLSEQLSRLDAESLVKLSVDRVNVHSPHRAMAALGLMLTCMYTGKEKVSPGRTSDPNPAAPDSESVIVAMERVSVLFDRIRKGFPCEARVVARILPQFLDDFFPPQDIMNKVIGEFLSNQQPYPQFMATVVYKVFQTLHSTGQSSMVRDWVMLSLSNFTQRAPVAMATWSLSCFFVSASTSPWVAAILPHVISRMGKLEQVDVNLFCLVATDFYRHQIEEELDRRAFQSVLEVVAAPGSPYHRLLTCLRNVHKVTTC
Numbers stand for hits. Cut-off read from the data, not from the text of the source: active = inhibition above about 50%; inactive = the rest.

Results for Cc1sc(NC(=O)c2ccccc2[N+](=O)[O-])c(C#N)c1C ?
Pf apPOL inh: inactive; mHTT CaM bind: inactive

How did COc1ccc2c(c1)c(=O)c1ccccc1n2CC(=O)Nc1cccc(C(F)(F)F)c1 do in these assays?
Pf apPOL inh: inactive; mHTT CaM bind: 54

How did Cc1ccc2c(c1)c(=O)c1ccccc1n2CCCC(=O)Nc1cccnc1Cl do in these assays?
Pf apPOL inh: inactive; mHTT CaM bind: inactive

What do the screens show for `O=C(NCCCN1CCCC1)C1CCCN(c2ncc(-c3ccccc3)cn2)C1` (stereo unspecified)?
Pf apPOL inh: inactive; mHTT CaM bind: inactive

What do the screens show for `O=C(C[n+]1cc(Br)cc2ccccc21)c1ccccc1`?
Pf apPOL inh: inactive; mHTT CaM bind: 60.0

Results for CCn1c(=O)c(N2CCCC(C(=O)NCCCN3CCCCCC3)C2)nc2ccccc21 (stereo unspecified) ?
Pf apPOL inh: inactive; mHTT CaM bind: 94

What do the screens show for `Cc1nnc(NC(=O)CSc2nnc(-c3ccccc3Cl)o2)s1`?
Pf apPOL inh: inactive; mHTT CaM bind: inactive

What do the screens show for `Cc1c(C(=O)NC2CCCC2)oc2ccc(S(=O)(=O)N3CC(C)CC(C)C3)cc12` (stereo unspecified)?
Pf apPOL inh: inactive; mHTT CaM bind: inactive

How did Cc1ccc2c(C(=O)N3CCCC3)cc(NC(=O)C3CC3)cc2n1 do in these assays?
Pf apPOL inh: inactive; mHTT CaM bind: inactive

Results for CCc1nc(C)nc(N2CCN(C(=O)N(C)C)CC2)c1Cc1ccccc1F ?
Pf apPOL inh: inactive; mHTT CaM bind: inactive

What do the screens show for `COc1cc(-c2noc(C)c2/C=C/c2ccc(N)cc2)cc(OC)c1OC`?
Pf apPOL inh: inactive; mHTT CaM bind: 53

How did N#CC1=C(N)Oc2n[nH]c(-c3ccccc3)c2C1c1cccc([N+](=O)[O-])c1 (stereo unspecified) do in these assays?
Pf apPOL inh: inactive; mHTT CaM bind: inactive

Results for CN1C(=O)Cc2cc(C(=O)NCc3cc(F)cc(F)c3)ccc21 ?
Pf apPOL inh: inactive; mHTT CaM bind: inactive

Results for CC1(C)CC(CCNCc2ccco2)(Cc2ccccc2Cl)CCO1 (stereo unspecified) ?
Pf apPOL inh: inactive; mHTT CaM bind: inactive

How did O=C(c1cccc(Cl)c1)N1CCC2(CC1)NC(=O)N(Cc1ccccc1)C2=O do in these assays?
Pf apPOL inh: inactive; mHTT CaM bind: inactive

Results for CCCN1C(=O)C(CC(=O)N(CC)CC)Sc2ncccc21 (stereo unspecified) ?
Pf apPOL inh: inactive; mHTT CaM bind: inactive

What do the screens show for `Nc1cccc2c1NC(c1ccc(Cl)cc1)C1CCCC21` (stereo unspecified)?
Pf apPOL inh: inactive; mHTT CaM bind: 90

Results for Cc1cc(C2(c3ccc(O)c(C)c3)C(=O)N(C)c3ccc(Br)cc32)ccc1O ?
Pf apPOL inh: inactive; mHTT CaM bind: 87

How did O=C1CCN(CCc2ccccc2)CCN1[C@H](CSc1ccccc1)c1ccccc1 do in these assays?
Pf apPOL inh: inactive; mHTT CaM bind: 100

Results for Cn1c2c(c(SCc3ccc(F)cc3)nc1=O)CCC2 ?
Pf apPOL inh: inactive; mHTT CaM bind: inactive

Results for Cc1cccc(-c2noc(C3CCCN3C(=O)Cc3cccc(Cl)c3)n2)c1 (stereo unspecified) ?
Pf apPOL inh: inactive; mHTT CaM bind: 79.4

Results for Cc1cccc(C(=O)Nc2nnc3ccccn23)c1 ?
Pf apPOL inh: inactive; mHTT CaM bind: inactive

How did COc1ccc(C(=O)N2CCC(n3c(-c4ccsc4)nc4cccnc43)C2)cn1 (stereo unspecified) do in these assays?
Pf apPOL inh: inactive; mHTT CaM bind: inactive

How did Nc1ccc2nc(-c3ccc(-c4nc5ccc(N)cc5[nH]4)cc3)[nH]c2c1 do in these assays?
Pf apPOL inh: 68.3; mHTT CaM bind: inactive

What do the screens show for `O=c1c(C=NCCN2CCOCC2)c(C(F)(F)F)[nH]n1-c1nc2ccccc2s1`?
Pf apPOL inh: inactive; mHTT CaM bind: inactive

How did CC(=O)NCc1ccc(S(=O)(=O)N(C)C)cc1 do in these assays?
Pf apPOL inh: inactive; mHTT CaM bind: inactive

What do the screens show for `O=c1c2nnn(-c3ccc(OC(F)(F)F)cc3)c2ncn1Cc1cccc(Cl)c1`?
Pf apPOL inh: inactive; mHTT CaM bind: inactive

Results for COc1ccccc1C(=O)Nc1cc(Br)cc2cccnc12 ?
Pf apPOL inh: inactive; mHTT CaM bind: inactive

How did CC(C)(C)C(=O)NC(Nc1ccc([N+](=O)[O-])cc1)C(Cl)(Cl)Cl (stereo unspecified) do in these assays?
Pf apPOL inh: inactive; mHTT CaM bind: inactive

What do the screens show for `Cc1cccc(Nc2nccc(C3CCCN(C(=O)c4ccc(C#N)cc4)C3)n2)c1` (stereo unspecified)?
Pf apPOL inh: inactive; mHTT CaM bind: inactive

Results for O=C1/C(=C/c2cc(Br)cc([N+](=O)[O-])c2O)Sc2ccccc21 ?
Pf apPOL inh: inactive; mHTT CaM bind: inactive

How did Cc1ccc(C2C3=C(CC(C)(C)CC3=O)N=C3c4ccccc4C(=O)C32)cc1 (stereo unspecified) do in these assays?
Pf apPOL inh: inactive; mHTT CaM bind: 62

Results for N=C1S/C(=C\c2ccc(-c3ccc(F)cc3F)o2)C(=O)N1c1nccs1 ?
Pf apPOL inh: inactive; mHTT CaM bind: inactive

How did COc1cc(C)c(C)cc1S(=O)(=O)NCC1CCN(C(=O)c2snnc2C)CC1 do in these assays?
Pf apPOL inh: inactive; mHTT CaM bind: inactive

How did COc1ccc(C2=NN(CN3C(=O)C(=O)c4ccccc43)C(c3cccc([N+](=O)[O-])c3)C2)cc1 (stereo unspecified) do in these assays?
Pf apPOL inh: inactive; mHTT CaM bind: 96

What do the screens show for `Cc1oc(C2CCN(C(=O)c3c(F)cccc3Cl)CC2)nc1C(=O)N(C)C`?
Pf apPOL inh: inactive; mHTT CaM bind: inactive

What do the screens show for `Cc1oc2ccn(Cc3ccc(F)cc3)c(=O)c2c1C(=O)NC(C)C`?
Pf apPOL inh: inactive; mHTT CaM bind: 80

What do the screens show for `Cc1ccc(Nc2nc(O)c(C3=c4cc(Br)ccc4=NC3=O)s2)cc1C`?
Pf apPOL inh: inactive; mHTT CaM bind: inactive

Results for O=C(NC1CC1)c1ccc(OCC2CCN(C(=O)c3cccc(F)c3)CC2)cc1 ?
Pf apPOL inh: inactive; mHTT CaM bind: inactive

What do the screens show for `CCOc1ccc(C(=O)Nc2ccc(Nc3ccc(-n4cccn4)nn3)cc2)cc1OCC`?
Pf apPOL inh: inactive; mHTT CaM bind: 88

How did COc1cc(CNC(=O)C2CC(=O)N(c3ccc4oc(C)nc4c3)C2)cc(OC)c1 (stereo unspecified) do in these assays?
Pf apPOL inh: inactive; mHTT CaM bind: inactive

How did COc1ccc(-c2cc(=O)c3cc(C)ccc3o2)cc1OC do in these assays?
Pf apPOL inh: inactive; mHTT CaM bind: inactive

What do the screens show for `Cc1ccccc1CNC(=O)C(C)C1CCN(S(=O)(=O)c2c(C)noc2C)CC1` (stereo unspecified)?
Pf apPOL inh: inactive; mHTT CaM bind: inactive

Results for O=C(O)c1ccc(NC(=O)c2cc3ccccc3o2)cc1 ?
Pf apPOL inh: inactive; mHTT CaM bind: inactive

What do the screens show for `O=C(NC(NCc1ccccc1)C(Cl)(Cl)Cl)c1cccc([N+](=O)[O-])c1` (stereo unspecified)?
Pf apPOL inh: inactive; mHTT CaM bind: inactive

Results for CC(=O)N1CCCC(c2ccnc(Nc3ccc(F)cc3)n2)C1 (stereo unspecified) ?
Pf apPOL inh: inactive; mHTT CaM bind: inactive

Results for Cc1ccccc1-n1nc2c(c1NC(=O)c1ccco1)CSC2 ?
Pf apPOL inh: inactive; mHTT CaM bind: inactive

Results for CC(=O)Nc1ccc(S(=O)(=O)Nc2ccc(S(=O)(=O)Nc3ccc(Cl)cc3)cc2)cc1 ?
Pf apPOL inh: inactive; mHTT CaM bind: inactive

What do the screens show for `CCc1ccc2cc(-c3ccc(Cl)cc3)cn2c1`?
Pf apPOL inh: inactive; mHTT CaM bind: 59

How did Cc1sc2ncn(CCc3ccccc3)c(=O)c2c1C do in these assays?
Pf apPOL inh: inactive; mHTT CaM bind: inactive

What do the screens show for `O=C1/C(=C/c2cccnc2)CN(Cc2ccccc2)C/C1=C\c1cccnc1`?
Pf apPOL inh: inactive; mHTT CaM bind: inactive
